# Experimental data as given in ChEMBL document CHEMBL3988442, “University of Dundee, Small-Polar-MMV Screening Library” (2021).
# Out of some 69,000 compounds screened, about 420 (0.61%) showed an effect of 50% or more. The list comes from a sample in which strong results are over-represented; it also holds similar structures and randomly drawn compounds.
# Molecular target: T1, Histidine--tRNA ligase (Leishmania infantum) (UniProt A4I591)
# T1 sequence (whole entry): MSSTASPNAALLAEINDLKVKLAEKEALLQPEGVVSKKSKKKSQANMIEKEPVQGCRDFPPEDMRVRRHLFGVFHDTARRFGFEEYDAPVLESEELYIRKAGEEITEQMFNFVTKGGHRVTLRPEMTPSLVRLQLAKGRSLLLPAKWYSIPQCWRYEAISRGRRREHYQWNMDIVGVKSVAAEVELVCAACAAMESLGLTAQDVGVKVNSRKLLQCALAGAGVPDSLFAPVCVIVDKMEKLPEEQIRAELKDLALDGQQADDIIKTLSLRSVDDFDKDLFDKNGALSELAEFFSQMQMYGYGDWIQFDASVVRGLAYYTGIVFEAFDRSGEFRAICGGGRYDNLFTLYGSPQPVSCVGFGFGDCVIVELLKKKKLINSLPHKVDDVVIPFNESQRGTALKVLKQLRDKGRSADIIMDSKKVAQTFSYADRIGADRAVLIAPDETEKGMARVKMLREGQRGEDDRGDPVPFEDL
# Experiment: Leishmania infantum Histidine tRNA synthetase (LdHisRS)
# Assay type: functional
# Design: scale not given: in the data most compounds retested in dose-response had high values
# Conditions: 30 µM
row,Compound,Percent Effect
1,CNC(=O)CN1CC[C@H]2CN(C(=O)c3ccccc3F)C[C@H]2C1,16.7%
2,CCC(=O)Nc1cc(Br)cn(C)c1=O,103%
3,CCN1C[C@H]2C3(CCN(S(C)(=O)=O)CC3)CC[C@@]2(C(=O)N(C)C)C1,12%
4,CCN(CC)C(CNC(=O)c1ccc(S(C)(=O)=O)cc1)c1ccco1 (stereo not given),19.2%
5,CC(C)N(C)C[C@H]1OC[C@@H]2CCN(Cc3cccc(C#N)c3)C[C@@H]21,10%
6,Cc1ncc(CN(C)C2CCCN(c3cccnn3)C2)s1 (stereo not given),6.74%
7,O=C(c1cocn1)N1CC[C@H]2OCC[C@@]2(COc2ncccc2F)C1,22.4%
8,c1cnc(N2CCN(C3CCC[C@@H]4CN(CC5CC5)C[C@H]34)CC2)nc1 (stereo not given in full),2.86%
9,COCC(=O)N1C[C@H]2CNC[C@@]2(C(=O)NCc2snnc2C)C1,18.6%
10,O=C1CC(c2ccccc2)c2sc(C(=O)O)c(-c3ccccc3)c2N1 (stereo not given),13%
11,Cc1ccc(N2CCCC(N(C)c3nn4cc(C)nc4s3)C2)nn1 (stereo not given),15.9%
12,O=C(c1cc(-c2ccco2)nc2c(Cl)cccc12)N1CCS(=O)(=O)CC1,15%
13,O=C([C@@H]1CCO[C@@H]2CCN(CC3CC3)C[C@H]21)N1CCCCO1,17.9%
14,Cc1noc([C@@H]2C[C@H]3CN(CC4CCOCC4)C[C@H]3O2)n1,10.5%
15,CS(=O)(=O)NC1CCN(C(=O)NCC2CCCO2)CC1 (stereo not given),11%
16,Cc1ccoc1C(=O)N1CCO[C@H]2[C@H](OCC3CCOCC3)CC[C@@H]21,7.55%
17,Cn1cccc1C(=O)N1CC[C@@H]2[C@@H]1CC(=O)N2CC1CCOCC1,19.3%
18,Cc1[nH]/c(=N\C(=O)c2csc(NCC(C)C)n2)sc1C,20.9%
19,CCCC(=O)Nc1ccc2c(c1)C1(CCOCC1)CN2CCOC,35.1%
20,CCCN1C[C@H]2CC[C@@H]1CN(c1nnc(C(C)C)s1)C2,-42.9%
21,O=C(Nc1ccccn1)c1csc(NC2CCCC2)n1,28.1%
22,COc1cccc2c1ccn2CC(=O)N1CCCC(C(=O)O)C1 (stereo not given),7.89%
23,Cn1ncc2c1NC(=O)CC2c1c(F)cccc1Cl (stereo not given),20%
24,CCc1c(C(=O)N2CCN(C)[C@@H]3CS(=O)(=O)C[C@@H]32)[nH]c2ccccc12,11%
25,COc1ccc(C(NCc2cccc(O)c2)C2CC2)cc1 (stereo not given),69.6%
26,Cc1nnc(NCC(c2ccco2)N2CCCC2)c(C#N)c1C (stereo not given),60.3%
27,Cc1noc(C(C)Nc2ccc(N3CCOCC3)cc2C)n1 (stereo not given),63%
28,Cn1cc(NC(=O)Nc2cccc3cccnc23)ccc1=O,114%

row,Compound,Percent Effect
1,COc1ccccc1C1(CNCc2cccc(C#N)c2)CCOCC1,49.5%
2,Cc1nc(-c2ccc(CC(=O)N3CCN(C(=O)C4CC4)CC3)cc2)cs1,21.2%
3,Cc1cnccc1NC(=O)CCc1ccsc1,9.33%
4,CC(=O)Cc1c(C)nn(-c2cncc(N)c2)c1C,64.6%
5,Cc1ccnc(N2C[C@@H]3CC[C@H](C2)N(CC2CCC2)C3=O)n1,34.4%
6,NC(=O)C1=NC2=NS(=O)(=O)c3ccccc3N2N1Cc1ccc(Br)cc1,59.7%
7,O=C(NCc1ccco1)[C@@]12CCO[C@@H]1CCN(CC1CCOCC1)C2,20%
8,O=C1CC(c2ccncc2)c2c(c(C(=O)O)cn2-c2ccc(F)cc2)N1 (stereo not given),29.1%
9,Nc1ccc(C(=O)N2C[C@@H]3CC[C@H](C2)N(Cc2ccccc2)C3)cn1,9.57%
10,CC(C)CN1C[C@H]2CCN(C(=O)C3CCCO3)CC[C@H]2S1(=O)=O (stereo not given in full),13.8%
11,Nc1cccnc1N1CCCCCC1,58.3%
12,Clc1cc(NCc2ncc[nH]2)nc2[nH]ccc12,10.8%
13,CCCn1nc2c(cc1=O)CN(Cc1nc(CCOC)no1)CC2,48.1%
14,CC(C)c1cc(N2CC[C@H](F)C2)n2nccc2n1,22.2%
15,C[C@@H]1C(=O)NC[C@H]2CN(Cc3ccc4c(c3)OCO4)C[C@H]21,15.6%
16,Cc1cccc(CN2C[C@@H]3CN(C(=O)c4ccnnc4)C[C@@H]3C2=O)c1,28.6%
17,O=C(c1cccnc1)N1CCN2C[C@H](OCc3ccccc3)C[C@H]2C1,2%
18,Cc1n[nH]c(C)c1CN1CC[C@@H]2[C@@H](CCC(=O)N2CCc2c[nH]cn2)C1,19.4%
19,Cc1cnc(N2C[C@@H]3CN(Cc4ccco4)CCC[C@]3(C(=O)O)C2)nc1,19.4%
20,O=C1CC[C@]2(CC[C@@H](NC3CCOCC3)CC2)N1Cc1ccccc1,7.77%
21,Cc1cccc(C(=O)N2C[C@@H]3OCCN(CCN4CCCC4)[C@@H]3C2)n1,16%
22,COc1ccc(C2CC(=O)Nc3nc(N4CCOCC4)sc32)cc1 (stereo not given),105%
23,COCc1nc2cc(NCc3ccncc3)ccc2o1,100%
24,CCN(CCN(C)C)c1nc(CCN)nc2sc(C)c(C)c12,54%
25,c1cnnc(N2CCCC(NCc3nc(-c4cccs4)no3)C2)c1 (stereo not given),24.7%
26,COc1ccc(CN2CCCC2)cc1Oc1ccc2c(c1)CC(CN)O2 (stereo not given),25.8%
27,CSc1nc(N)cc(N2C[C@@H]3CC[C@H](C2)N(CC2CC2)C3=O)n1,24.7%
